About 83,000 compounds went through this panel and 20% of them were active in at least one assay; those are over-represented in the sample as a whole.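 The endpoint reported here, percent growth, reads 100 for growth as untreated, 0 for no net growth and -100 for all cells dead.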 A number with no mark means an inactive call. The source made the active and inactive calls. How the source made its calls: active means growth percent below 10; inactive means the rest.

For the assay, the system named is TK-10 renal. As to the kind of experiment: NCI-60 one-dose screen, 48 h (100 = growth as untreated, 0 = no growth, -100 = all killed). The settings on record: 10 µM unless noted.
For `COc1cc(OC)cc(C2=C3CC[C@@H]4[C@H](CC[C@]5(C)C(=O)CC[C@@H]45)C3=CC3C(O)c4cccnc4N4C(=O)COC234)c1` (some centres not stated), the growth is 96.5%.

`CC(=O)Cc1nsc(NC(=O)c2cc(-c3cc(Cl)cc(Cl)c3)oc2C)n1`: the growth was 130%.

`CCOC(=O)c1cn2ncnc(Oc3ccc(NC(=O)NC4CCCCC4)c(Cl)c3)c2c1C`: the growth was 111%.

For `Cc1nnc(NC(=O)c2nc(S(=O)(=O)Cc3ccc(F)cc3)ncc2Cl)s1`, the growth was 79%.

In the case of `C#CCOc1ccc2ncnc(Nc3ccc(NC(=O)CCl)cc3)c2c1`, the growth is 1.64% (active).

On to `CCOC(=O)C#Cc1c(C(=O)OCC)nnn1[C@@H]1O[C@H](CO)[C@H]2OC3(CCCCC3)O[C@H]21`, for which the growth was -3.79% (active).

As for `C/C(=N/O)c1ccc(F)cc1`, the growth is 92.8%.

With `CCOC(=O)Cn1c(O)c(N=Nc2ccc(S(N)(=O)=O)cc2)c2cc(Br)ccc21`, the growth was 86.4%.

Regarding `Cc1nc(N2CCOCC2)sc1S(N)(=O)=O`, the growth was 90.1%.

As to `COc1ccc(OC)c(C(=O)/C=C/c2cc3c(c(OC)c2OC)OCO3)c1`, the growth is 122%.

`O=c1oc2ccccc2cc1C1=NN=C(SCc2ccccc2)SC1`: the growth is 108%.

As for `COc1ccc(C(=S)N2CCN(c3ccccc3Cl)CC2)cc1OC`, the growth was 108%.

On to `Cc1ccc(/C=C2\CN(C(=O)OC(C)(C)C)C/C(=C\c3ccc(C)cc3)C2=O)cc1`, for which the growth is 87%.

Consider `O=C(Nc1nn(-c2ccc(Cl)cc2Cl)nc1-c1ccccc1)c1ccccc1`, for which the growth was 117%.

Take `CCN(CC)c1ccc(/C=C/C(=O)c2ccc(Nc3nc(Nc4ccccc4)nc(Nc4ccccc4)n3)cc2)cc1`: the growth was 59.3%.

On to `COC(=O)[C@H]1CCCN1C[C@@H](O)CN1C(=O)/C(=C\c2cc(OC)c(OC)c(OC)c2)c2ccccc21`, for which the growth is 102%.

For the compound `CN(C)c1ccc(Nc2cc(-c3cccc(OC(F)(F)F)c3)nc3ccc(N4CCCC4)cc23)cc1`, the growth was 95.4%.

For `O=C(Nc1cc(Cl)ccc1O)c1ccc(Nc2ccnc(C(F)(F)F)c2)cc1`, the growth is 79%.

Take `COc1cc(OC)c2sc(-c3ccc(-n4cncc4-c4ccc(OC)c(OC)c4)cc3)nc2c1`: the growth was 71.9%.

For the compound `O=C1c2cccnc2C(=O)c2c1c(C(=O)NCCCN1CCCCC1)c1ccccn21`, the growth was -1.12% (active).

Take `CCOC(=O)c1ccc2[nH]c(O)c(C(=Nc3ccc(N(C)C(=O)CN4CCN(C)CC4)cc3)c3ccccc3)c2c1`: the growth was -70% (active).

For the compound `CCN1C(=O)N(CC)C2C1NN=c1s/c(=C\c3cccc([N+](=O)[O-])c3)c(=O)n12` (configuration not stated), the growth was 69.6%.

For the compound `CC1=C(Nc2ccc(N3CCN(C)CC3)cc2)C(=O)c2cncnc2C1=O`, the growth is 142%.

`O=C1Nc2ccc(Br)cc2/C1=N/c1n[nH]c(=S)s1`: the growth is 104%.

As to `CCN(c1ccc(Cl)cc1)c1nc(-c2ccc([N+](=O)[O-])cc2)cs1`, the growth was 115%.

As for `C=C(C)[C@@H]1CC[C@]2(C)[C@H](CC=C3[C@@H]4[C@H](C)[C@@H](C)CC[C@]4(CO)CC[C@]32C)[C@@]1(C)CCCN`, the growth was -68.3% (active).

As for `O=C(/C=C(/C=C/c1cccc2[nH]ccc12)OB(F)F)/C=C/c1cccc2[nH]ccc12`, the growth was -37.9% (active).

On to `CCN1CC(=O)N(/N=C2\C(=O)Nc3ccccc32)C1=S`, for which the growth is 105%.

Take `CCN1CCN(c2cc(C(=O)Nc3nc(-c4cc(OC)c(OC)c(OC)c4)cs3)cc(C(F)(F)F)c2)CC1`: the growth was 82.4%.

`COc1ccc(-c2nc(/C=C3\SC(=NCc4ccccc4)NC3=O)c3ccccn23)cc1`: the growth is -52.4% (active).

For the compound `CCOC(=O)C(=Cc1cccc(Br)c1)C(=O)OCC`, the growth is 58.5%.

Take `N#CC1=C(N)Oc2c(sc3c(F)cccc23)C1c1ccc(F)cc1` (configuration not stated): the growth is 35.8%.

In the case of `CCOc1nc(-c2ccccc2)cc2c(O)c(C(=O)NN)[nH]c(=O)c12`, the growth is 120%.

Take `O=C1c2cccc(NCCN=Cc3cc(O)ccc3O)c2C(=O)c2c(NCCN=Cc3cc(O)ccc3O)cccc21`: the growth was -12.1% (active).

In the case of `C=CCn1cc(-c2nc3ccccc3s2)c2cc(-c3ccc4c5c(cccc35)C(=O)N(N)C4=O)ccc21`, the growth was 152%.

Regarding `CCOC(=O)CNP(=O)(OC[C@@H](Cc1ccccc1)NC(=O)c1cc2ccccc2s1)Oc1ccccc1` (some centres not stated), the growth is 109%.

For the compound `CCC(=C(c1ccc(OCCN2CCCC2)cc1)c1ccc(OCCN2CCCC2)cc1)c1ccc(Cl)cc1`, the growth was -12.5% (active).

Source of the values: PubChem BioAssay (NCI).
